Assay results reported in PubChem BioAssay (NCATS).
Where “and” joins values, the source holds several entries; their conditions need not be identical. Equal values may be shown once. Results filed as inconclusive are left out. Calls of active or inactive are those of the source. Unless noted, the call rests on the fitted dose curve; in most records, active means well fitted curve in the direction sought with a large enough effect; inconclusive means small, poorly fitted or top-dose-only effect, or another doubt; inactive means no such curve, though single readings can be large; an effect the other way counts as inactive or inconclusive.

Legend:
[1] = Cell Viability - SK-N-SH (AID 435; calls by dose curve;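 further: potency means the concentration at half of the fitted maximal effect; compound exposure lasted 40 h at 37 °C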); settings: SK-N-SH neuroblastoma cell viability qHTS
Method in brief: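 Luminescent ATP signal served as the viability read-out after 40 hours of compound treatment of human neuroblastoma SK-N-SH cells. Concentration-response data, scaled between DMSO and 100 uM tamoxifen, gave AC50 values by standard Hill modeling.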

[2] = Cell Viability - Renal Proximal Tubule (AID 545); settings: renal proximal tubule cells viability; series mostly up to 91.7 µM; further: nearly all actives have a fitted effect of over 40% in size
Method in brief: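 Luminescent ATP signal (CellTiter-Glo) served as the viability read-out after 40 hr compound exposure of freshly isolated rat proximal tubule cells at 37 °C. Concentration-dependent ATP loss was fitted with the Hill equation to give AC50.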

[3] = Cellular Toxicity (caspase-3) HepG2 (AID 654); settings: HepG2 caspase-3 activation, luminescence, 0% = DMSO only, 100% = tamoxifen; series mostly up to 92.2 µM;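 further: cells exposed to compound for 16 hours before reading; 0% = DMSO alone and 100% = caspase signal from 100 µM tamoxifen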
Method in brief: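 Concentration-response AC50 values reflect caspase-3/7 induction in HepG2 cells after 16 hours of compound exposure, quantified by luminescence from liberated aminoluciferin and referenced to 100 uM tamoxifen as full stimulation.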

[4] = target: Cytochrome P450 3A4 (Homo sapiens) (UniProt P08684); test: qHTS Assay for Inhibitors and Substrates of Cytochrome P450 3A4 (AID 884); settings: recombinant CYP3A4, Luciferin-PPXE luminescence; series mostly up to 57.1 µM; further: on the % scale 0 is the no-effect control and ±100 the full control effect; nearly all actives have a fitted effect of over 50% in size
Cytochrome P450 3A4 (Homo sapiens), sequence (P08684 whole entry, looked up): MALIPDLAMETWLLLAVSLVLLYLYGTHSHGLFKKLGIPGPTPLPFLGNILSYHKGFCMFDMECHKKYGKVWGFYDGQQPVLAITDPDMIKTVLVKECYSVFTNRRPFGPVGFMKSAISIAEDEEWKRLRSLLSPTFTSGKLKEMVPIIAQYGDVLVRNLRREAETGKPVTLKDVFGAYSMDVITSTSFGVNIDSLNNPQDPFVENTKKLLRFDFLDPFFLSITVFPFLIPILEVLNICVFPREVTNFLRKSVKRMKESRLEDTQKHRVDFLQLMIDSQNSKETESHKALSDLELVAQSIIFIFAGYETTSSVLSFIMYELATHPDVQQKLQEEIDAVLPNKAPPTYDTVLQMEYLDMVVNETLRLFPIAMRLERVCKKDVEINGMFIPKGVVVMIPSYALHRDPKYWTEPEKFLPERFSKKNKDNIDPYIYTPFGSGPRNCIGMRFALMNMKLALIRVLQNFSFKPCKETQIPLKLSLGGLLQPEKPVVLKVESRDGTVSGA
Method in brief: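 Luminescent readout of luciferin produced by CYP3A4 (20 nM) dealkylation of Luciferin-PPXE, 25 uM (its KM). NADPH-driven reaction ran 60 min at RT after 10 min compound preincubation; data scaled to 57 uM ketoconazole as 100% inhibition.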

[5] = Cell Viability - LYMP2-004 (AID 966); settings: LYMP2-004 lymphoblastoid cell viability, qHTS; series mostly up to 92.2 µM;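 further: cells exposed to compound for 24 h; plate controls were DMSO only for no effect and tetraoctylammonium bromide control for full effect; nearly all actives have a fitted effect of over 65% in size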
Method in brief: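 Viable-cell number estimated from ATP luminescence (CellTiter-Glo) in 2500 human lymphoblastoid cells/well after 24 hr at 37 C with compound. AC50 fitted to the standard Hill equation.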

[6] = Cell Viability - LYMP2-015 (AID 971); settings: LYMP2-015 lymphoblastoid cell viability; series mostly up to 92.2 µM;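 further: cells exposed to compound for 24 h; 0% = DMSO only and full effect = 92 µM tetraoctylammonium bromide; nearly all actives have a fitted effect of over 55% in size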
Method in brief: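 AC50 values reflect Hill-model fits of ATP-based luminescence (CellTiter-Glo) from a human lymphoblastoid line, 2500 cells/well, treated 24 hr at 37 C.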

[7] = Cell Viability - LYMP2-010 (AID 981); settings: LYMP2-010 lymphoblastoid cell viability, qHTS; series mostly up to 92.2 µM;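 further: cells exposed to compound for 24 hours at 37 °C; nearly all actives have a fitted effect of over 55% in size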; further: potency means the concentration at half of the fitted maximal effect
Method in brief: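 This 24 hr viability screen uses LYMP2-010 lymphoblastoid cells, quantifies ATP via luciferase luminescence, and derives AC50 from Hill fits of qHTS concentration-response data.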

[8] = Cell Viability - LYMP2-012 (AID 982); settings: LYMP2-012 lymphoblastoid cell viability qHTS; series mostly up to 92.2 µM;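 further: cellular ATP by luciferase luminescence where a drop means cytotoxicity; cells exposed to compound for one day before reading; 0% = DMSO only and full loss = 92 µM tetraoctylammonium bromide; nearly all actives have a fitted effect of over 55% in size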
[9] = Cell Viability - LYMP2-018 (AID 985); settings: LYMP2-018 lymphoblastoid cells, viability (qHTS); series mostly up to 92.2 µM;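 further: plate controls were DMSO only for no effect and tetraoctylammonium bromide at 92 µM for full effect; nearly all actives have a fitted effect of over 50% in size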
Method in brief: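 In this qHTS viability assay, cells are treated for 24 hr and cellular ATP is quantified by luciferase-based luminescence, with tetraoctylammonium bromide as positive control.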

[10] = Cell Viability - LYMP2-020 (AID 986); settings: series mostly up to 92.2 µM;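 further: cells exposed to compound for 24 h at 37 °C; plate controls were DMSO only for no effect and tetraoctylammonium bromide at 92 µM for full effect; nearly all actives have a fitted effect of over 55% in size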
Method in brief: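 Cells at 2500 per well receive a 24 hr compound exposure at 37 C. Viability is measured as ATP-dependent luciferase luminescence, with AC50 modeled from qHTS concentration-response curves.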

[11] = qHTS assay for small molecule agonists of retinoid X receptor alpha signaling (AID 588544; calls by dose curve;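 on activation: 0% = DMSO basal wells and 100% = reference agonist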); settings: HEK293T RXRa-UAS-bla, beta-lactamase reporter, 18 h; 530 nm emission
[12] = target: Retinoic acid receptor RXR-alpha (Homo sapiens) (UniProt P19793); test: as above; settings: HEK293T RXRa-UAS-bla, beta-lactamase reporter, 18 h; series mostly up to 76.7 µM
Retinoic acid receptor RXR-alpha (Homo sapiens), sequence (P19793 whole entry, looked up): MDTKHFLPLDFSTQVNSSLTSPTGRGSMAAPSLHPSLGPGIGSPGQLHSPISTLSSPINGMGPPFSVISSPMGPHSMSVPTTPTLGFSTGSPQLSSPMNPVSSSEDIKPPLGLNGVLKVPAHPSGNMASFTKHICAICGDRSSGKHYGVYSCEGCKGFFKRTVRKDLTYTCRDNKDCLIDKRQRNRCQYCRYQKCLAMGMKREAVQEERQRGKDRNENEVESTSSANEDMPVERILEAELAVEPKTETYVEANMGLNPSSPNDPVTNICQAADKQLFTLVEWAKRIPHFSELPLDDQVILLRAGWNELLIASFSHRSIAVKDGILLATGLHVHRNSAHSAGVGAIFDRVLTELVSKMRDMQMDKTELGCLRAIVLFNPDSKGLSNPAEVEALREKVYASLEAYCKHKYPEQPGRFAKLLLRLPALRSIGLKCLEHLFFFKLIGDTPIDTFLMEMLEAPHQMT

[13] = target: Thyroid hormone receptor beta (Homo sapiens) (UniProt P10828); test: qHTS assay for small molecule agonists of thyroid hormone receptor beta signaling (AID 588545; calls by dose curve;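 further: 0% = DMSO only and 100% = 10 nM T3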); settings: TR-UAS-bla GripTite HEK 293, beta-lactamase ratio, agonist mode, 18 h; series mostly up to 76.7 µM
Thyroid hormone receptor beta (Homo sapiens), sequence (P10828 whole entry, looked up): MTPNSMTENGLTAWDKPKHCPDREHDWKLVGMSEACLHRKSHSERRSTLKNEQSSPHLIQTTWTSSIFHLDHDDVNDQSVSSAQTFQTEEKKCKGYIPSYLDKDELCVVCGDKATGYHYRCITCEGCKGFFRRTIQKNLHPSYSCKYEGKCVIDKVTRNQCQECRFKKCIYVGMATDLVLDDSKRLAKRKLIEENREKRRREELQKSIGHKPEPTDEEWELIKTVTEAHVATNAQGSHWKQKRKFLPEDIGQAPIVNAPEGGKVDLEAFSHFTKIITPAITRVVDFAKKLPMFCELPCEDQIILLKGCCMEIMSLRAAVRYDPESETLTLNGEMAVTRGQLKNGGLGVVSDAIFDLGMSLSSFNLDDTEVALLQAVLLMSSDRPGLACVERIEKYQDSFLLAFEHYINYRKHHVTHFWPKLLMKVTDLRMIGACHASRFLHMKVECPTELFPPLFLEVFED
Method in brief: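 TR-UAS-bla-GripTite HEK 293 cells in medium with 2% charcoal/dextran FBS, 0.1 mM NEAA and 1 mM sodium pyruvate were treated with titrated compounds for 18 hrs at 37 C. Beta-lactamase reporter was read with CCF4 dye (ex 405, em 460/530 nm); EC50 from Hill fits.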

[14] = qHTS assay for small molecule antagonists of retinoid X receptor alpha signaling (AID 588546; active means well fitted inhibition curve with a large enough effect in the signal ratio, with a control signal flat, not every such curve was filed as active; the % refers to the signal ratio;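 further: cells stimulated with 9-cis-retinoic acid as agonist; on the % scale 0 is the no-effect control and ±100 the full control effect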); settings: HEK293T RXRa-UAS-bla, beta-lactamase ratio, antagonist mode; measured here: W530 green channel, cytotoxicity proxy
Method in brief: (§1)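 Beta-lactamase reporter inhibition, read as CCF4 fluorescence ratio (ex 405, em 460/530 nm) after 2 h at RT. HEK293T UAS-bla cells, 2500/well, were stimulated with 9-cis-RA at 500 or 100 nM final alongside test compound for 18 h at 37 C.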

[15] = target: Retinoic acid receptor RXR-alpha (Homo sapiens) (UniProt P19793); test: as above; settings: HEK293T RXRa-UAS-bla, beta-lactamase ratio, antagonist mode
Method in brief: as §1

[16] = target: Voltage-gated inwardly rectifying potassium channel KCNH2 (Homo sapiens) (UniProt Q12809); test: qHTS Assay for Small Molecule Inhibitors of the Human hERG Channel Activity (AID 588834); settings: U2OS BacMam hERG, FluxOR thallium flux fluorescence; series mostly up to 92.2 µM;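 further: lower thallium flux fluorescence means stronger hERG block; nearly all actives have a fitted effect of over 50% in size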; further: potency means the concentration at half of the fitted maximal effect
Voltage-gated inwardly rectifying potassium channel KCNH2 (Homo sapiens), sequence (Q12809 whole entry, looked up): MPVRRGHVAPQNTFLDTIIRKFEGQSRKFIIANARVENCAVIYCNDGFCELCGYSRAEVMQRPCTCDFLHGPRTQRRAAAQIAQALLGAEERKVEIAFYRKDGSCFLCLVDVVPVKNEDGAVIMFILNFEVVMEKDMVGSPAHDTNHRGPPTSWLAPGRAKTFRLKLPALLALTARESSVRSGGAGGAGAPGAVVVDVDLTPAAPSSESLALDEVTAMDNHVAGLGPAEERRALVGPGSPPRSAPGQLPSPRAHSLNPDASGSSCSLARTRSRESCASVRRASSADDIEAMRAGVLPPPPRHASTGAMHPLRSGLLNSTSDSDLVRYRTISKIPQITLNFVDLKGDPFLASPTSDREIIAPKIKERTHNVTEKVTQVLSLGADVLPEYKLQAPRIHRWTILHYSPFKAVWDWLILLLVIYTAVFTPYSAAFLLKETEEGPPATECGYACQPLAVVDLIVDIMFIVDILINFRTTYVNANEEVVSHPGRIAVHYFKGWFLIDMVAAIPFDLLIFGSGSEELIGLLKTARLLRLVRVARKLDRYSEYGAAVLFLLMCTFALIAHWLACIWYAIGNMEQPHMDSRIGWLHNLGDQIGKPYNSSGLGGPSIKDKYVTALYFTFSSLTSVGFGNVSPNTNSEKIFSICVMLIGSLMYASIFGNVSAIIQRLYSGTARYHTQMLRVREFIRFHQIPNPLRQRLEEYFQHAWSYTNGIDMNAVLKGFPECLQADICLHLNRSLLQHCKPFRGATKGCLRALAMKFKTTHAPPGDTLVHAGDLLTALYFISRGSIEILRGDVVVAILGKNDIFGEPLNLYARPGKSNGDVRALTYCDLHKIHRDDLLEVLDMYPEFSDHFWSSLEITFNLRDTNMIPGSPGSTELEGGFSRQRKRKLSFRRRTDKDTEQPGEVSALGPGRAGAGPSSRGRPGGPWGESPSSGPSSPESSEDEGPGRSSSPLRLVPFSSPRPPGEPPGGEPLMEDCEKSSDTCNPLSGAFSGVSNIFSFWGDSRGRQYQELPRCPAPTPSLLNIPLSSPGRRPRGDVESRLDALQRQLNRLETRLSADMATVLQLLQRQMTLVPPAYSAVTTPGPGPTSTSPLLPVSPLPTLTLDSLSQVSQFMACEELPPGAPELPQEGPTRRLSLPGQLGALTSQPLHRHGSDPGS
Method in brief: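 Step 1: BacMam hERG transduction of U2OS, 4 hrs RT. Step 2: overnight 37 °C, plate 2000 cells/well, 4 hr. Step 3: FluxOR load, compound 10 min, stimulate, read fluorescence.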

[17] = qHTS assay for environmental chemicals that activate the Aryl hydrocarbon Receptor (AhR) signaling pathway (AID 651777); settings: 1A2-DRE human hepatoma cells, luciferase, 24 h; activation: stronger effect = higher value; further: nearly all actives have a fitted effect of over 15% in size; further: potency means the concentration at half of the fitted maximal effect; on activation: % of control where 0% means no effect
Method in brief: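 Following a 24 hr incubation with test chemicals at 37 C and 5% CO2, 1A2-DRE human hepatoma cells received One-Glo reagent; after 30 min at room temperature, luciferase output reflected CYP1A2 induction via AhR.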

[18] = target: Nuclear receptor ROR-gamma (Homo sapiens) (UniProt P51449); test: qHTS assay for small molecule antagonists of the retinoid-related orphan receptor gamma (ROR-gamma) signaling pathway (AID 651802); settings: ROR-gamma antagonist cell reporter assay; series mostly up to 92.2 µM; further: nearly all actives have a fitted effect of over 60% in size; further: potency means the concentration at half of the fitted maximal effect
Nuclear receptor ROR-gamma (Homo sapiens), sequence (P51449 whole entry, looked up): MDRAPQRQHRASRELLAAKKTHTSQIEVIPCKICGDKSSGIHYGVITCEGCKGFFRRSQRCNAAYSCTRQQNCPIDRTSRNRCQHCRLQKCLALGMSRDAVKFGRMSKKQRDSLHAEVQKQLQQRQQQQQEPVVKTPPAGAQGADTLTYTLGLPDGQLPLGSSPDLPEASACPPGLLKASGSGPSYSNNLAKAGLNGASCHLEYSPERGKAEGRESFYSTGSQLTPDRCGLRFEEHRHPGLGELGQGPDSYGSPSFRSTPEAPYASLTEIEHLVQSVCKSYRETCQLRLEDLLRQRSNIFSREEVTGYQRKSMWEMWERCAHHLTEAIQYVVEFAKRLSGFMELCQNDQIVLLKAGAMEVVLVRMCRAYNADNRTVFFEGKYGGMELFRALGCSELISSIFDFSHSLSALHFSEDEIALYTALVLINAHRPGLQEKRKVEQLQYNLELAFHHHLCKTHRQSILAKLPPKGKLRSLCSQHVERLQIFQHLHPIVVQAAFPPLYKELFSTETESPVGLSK
Method in brief: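 Doxycycline-induced reporter activity in engineered CHO cells (TET-inducible ROR, RORE-LUC) was measured by luminescence after 16hr compound exposure at 37C.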

[19] = qHTS assay for cell viability of the p53RE-bla HCT-116 cell line (AID 743292); settings: p53RE-bla HCT-116 viability, ATP luminescence, 16 h; series mostly up to 95 µM
Method in brief: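 After plating at 4,000 cells per well and a 5 h rest at 37 C, HCT-116 cells carrying p53RE-bla received test chemicals in DMSO. Sixteen hours later at 37 C, CellTiter-Glo was added and luminescence recorded following 30 min at room temperature.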

[20] = Cellular Toxicity (caspase-3) SK-N-SH (AID 661); settings: SK-N-SH caspase-3 activation, qHTS; series mostly up to 91.7 µM;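 further: 0% = DMSO basal and 100% = 10 µM staurosporine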
Method in brief: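 Apoptosis readout in SK-N-SH neuroblastoma: Caspase-Glo 3/7 luminescence following 16 hr treatment in complete culture medium. Normalization used DMSO and 10 uM staurosporine controls.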

CC(C)Br
4.33%: max response [14]
-8.42%: max response [11]
inactive: Potency [1] > 92 µM | outcome [2] | outcome [3] | Potency [4] | Potency [5] | Potency [6] | Potency [7] | Potency [8] | Potency [9] | Potency [10] | outcome [12] | Potency [13] | max response [15] -3.19% | Potency [16] | activation [17] -0.85% | Potency [18] | Potency [19]

Nc1ccc([N+](=O)[O-])cc1N
7.14% and -1.85%: max response [14]
-12.1%: max response [11]
inactive: Potency [1] > 92 µM | outcome [2] | outcome [3] | Potency [20] | Potency [4] | Potency [5] | Potency [6] | Potency [8] | Potency [9] | Potency [10] | outcome [12] | Potency [13] | max response [15] -24.9% and -14.3% | Potency [16] | activation [17] 1.47% and 1.07% | Potency [19]
active: Potency [18] 42.2 µM

c1ccc(N=NNc2ccccc2)cc1
-2.24%: max response [14]
active: Potency [16] 39.8 µM | Potency [17] 12.6 µM and 1.41 µM
7.75%: max response [11]
inactive: Potency [1] > 92 µM | outcome [2] | outcome [3] | Potency [20] | Potency [4] | Potency [5] | Potency [6] | Potency [7] | Potency [8] | Potency [9] | Potency [10] | outcome [12] | Potency [13] | max response [15] -17.2% | Potency [18] | Potency [19]

N#CC(Br)Br
0.349%: max response [11]
active: Potency [7] 50.1 µM
-2.67%: max response [14]
inactive: Potency [1] > 92 µM | outcome [2] | outcome [3] | Potency [20] | Potency [4] | Potency [5] | outcome [12] | Potency [13] | max response [15] 18.7% | Potency [16] | activation [17] 1.38% | Potency [18] | Potency [19]

CC(C)(COCC1CO1)COCC1CO1 (stereo not given)
inactive: outcome [2] | outcome [3] | Potency [20] | Potency [4] | Potency [5] | Potency [6] | Potency [7] | Potency [8] | Potency [9] | Potency [10] | max response [15] 6.95% | Potency [16] | activation [17] -0.0471% | Potency [18] | Potency [19]
21.1%: max response [14]

Nc1cc(Cl)ccc1O
active: Potency [17] 44.7 µM
inactive: Potency [1] > 92 µM | outcome [2] | outcome [3] | Potency [4] | Potency [5] | Potency [8] | Potency [9] | Potency [10] | Potency [13] | max response [15] -9.48% | Potency [16] | Potency [18] | Potency [19]
-1.3%: max response [14]

CC(C)[N+](=O)[O-]
inactive: Potency [1] > 92 µM | outcome [2] | outcome [3] | Potency [20] | Potency [4] | Potency [5] | Potency [6] | Potency [7] | Potency [8] | Potency [9] | Potency [10] | outcome [12] | Potency [13] | max response [15] 14.3% | Potency [16] | activation [17] 0.897% | Potency [18] | Potency [19]
10.7%: max response [14]
5.89%: max response [11]
